Assay results reported in PubChem BioAssay AID2283334 (EPA ToxCast).
Results filed as inconclusive are left out. Calls of active or inactive are those of the source. Rule for the calls: active = hit-call score of the fitted dose curve at least 0.9, where 1 is the maximum; inactive = score below 0.9.

Biological target: Grik1 (gene 29559) (UniProt P22756)
Test: NVS_IC_rKAR: NovaScreen (NVS) Ion Channel Assay for Kainic Acid Receptors (KAR)
Protocol: NVS_IC_rKAR is a biochemical, single-readout assay that uses extracted gene-proteins from Rat forebrain membranes in a tissue-based cell-free assay. Measurements were taken 1 hour after chemical dosing in a 48-well plate.NVS_IC_rKAR is one of one assay component(s) measured or calculated from the NVS_IC_rKAR assay. It is designed to make measurements of radioligand binding, a form of binding reporter, as detected with scintillation counting signals by Filter-based radiodetection technology.Data from the assay component NVS_IC_rKAR was analyzed into 1 assay endpoint. This assay endpoint, NVS_IC_rKAR, was analyzed in the positive analysis fitting direction relative to DMSO as the negative control and baseline of activity. […] Furthermore, this assay endpoint can be referred to as a primary readout, because the performed assay has only produced 1 assay endpoint. […]
Binding assays used specific radioligands (tritiated, iodinated) with non-radioactive competitive displacement ligands in agonist or antagonist protocols (as indicated) and various reference compounds and inhibitors to titrate specific binding to receptors and transporters. Most enzyme assays (CYPs, kinases, phosphatases, proteases, HDACs) used recombinant protein and specific substrates (fluorescence mostly, some colorimetric and radioactive) and inhibitors, followed by a biochemical separation of substrate and product. […]

Chain of Grik1 (gene 29559) (P22756 whole entry, looked up): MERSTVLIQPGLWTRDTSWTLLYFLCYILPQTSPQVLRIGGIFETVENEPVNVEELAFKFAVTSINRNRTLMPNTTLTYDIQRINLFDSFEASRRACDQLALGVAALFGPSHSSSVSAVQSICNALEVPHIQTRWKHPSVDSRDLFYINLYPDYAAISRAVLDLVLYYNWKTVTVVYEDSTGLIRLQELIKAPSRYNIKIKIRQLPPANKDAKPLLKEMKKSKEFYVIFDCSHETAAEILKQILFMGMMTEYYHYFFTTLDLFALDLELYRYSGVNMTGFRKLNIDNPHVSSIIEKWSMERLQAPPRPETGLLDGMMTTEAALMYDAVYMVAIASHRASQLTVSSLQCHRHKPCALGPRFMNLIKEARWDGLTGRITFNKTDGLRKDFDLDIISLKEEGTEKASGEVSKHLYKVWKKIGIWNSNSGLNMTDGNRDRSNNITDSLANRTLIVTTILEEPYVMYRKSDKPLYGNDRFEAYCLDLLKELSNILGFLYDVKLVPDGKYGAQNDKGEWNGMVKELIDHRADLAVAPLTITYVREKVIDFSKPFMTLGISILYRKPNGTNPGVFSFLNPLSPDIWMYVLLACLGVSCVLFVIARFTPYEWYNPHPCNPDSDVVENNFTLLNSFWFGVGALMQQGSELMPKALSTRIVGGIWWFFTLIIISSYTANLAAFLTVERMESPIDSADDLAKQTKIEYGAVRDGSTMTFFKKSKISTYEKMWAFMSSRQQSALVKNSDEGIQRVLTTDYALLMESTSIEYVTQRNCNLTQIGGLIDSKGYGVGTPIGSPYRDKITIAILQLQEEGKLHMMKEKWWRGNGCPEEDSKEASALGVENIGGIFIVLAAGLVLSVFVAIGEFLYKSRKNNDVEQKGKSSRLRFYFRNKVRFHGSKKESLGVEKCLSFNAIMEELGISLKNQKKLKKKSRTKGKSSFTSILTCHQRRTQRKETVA

Row | SMILES | AC50
1 | CCCCCCCCCCCCCCCCCC(=O)O | 1.4 µM (active)
2 | CCCCCCC(C)OC(=O)COc1nc(F)c(Cl)c(N)c1Cl (configuration not stated) | 30.2 µM (active)
